Among all 400,000 compounds or so, about 2,100 (0.53%) were called active. Not shown: some 14% with an inconclusive outcome. The rule behind the calls is not given here. The list comes from a sample in which actives are over-represented; it also holds similar structures and randomly drawn compounds.
Target: Ataxin-2 (Homo sapiens) (UniProt Q99700)
Assay: qHTS for Inhibitors of ATXN expression.
Assay type: functional

Chain of Ataxin-2 (Homo sapiens) (Q99700 whole entry): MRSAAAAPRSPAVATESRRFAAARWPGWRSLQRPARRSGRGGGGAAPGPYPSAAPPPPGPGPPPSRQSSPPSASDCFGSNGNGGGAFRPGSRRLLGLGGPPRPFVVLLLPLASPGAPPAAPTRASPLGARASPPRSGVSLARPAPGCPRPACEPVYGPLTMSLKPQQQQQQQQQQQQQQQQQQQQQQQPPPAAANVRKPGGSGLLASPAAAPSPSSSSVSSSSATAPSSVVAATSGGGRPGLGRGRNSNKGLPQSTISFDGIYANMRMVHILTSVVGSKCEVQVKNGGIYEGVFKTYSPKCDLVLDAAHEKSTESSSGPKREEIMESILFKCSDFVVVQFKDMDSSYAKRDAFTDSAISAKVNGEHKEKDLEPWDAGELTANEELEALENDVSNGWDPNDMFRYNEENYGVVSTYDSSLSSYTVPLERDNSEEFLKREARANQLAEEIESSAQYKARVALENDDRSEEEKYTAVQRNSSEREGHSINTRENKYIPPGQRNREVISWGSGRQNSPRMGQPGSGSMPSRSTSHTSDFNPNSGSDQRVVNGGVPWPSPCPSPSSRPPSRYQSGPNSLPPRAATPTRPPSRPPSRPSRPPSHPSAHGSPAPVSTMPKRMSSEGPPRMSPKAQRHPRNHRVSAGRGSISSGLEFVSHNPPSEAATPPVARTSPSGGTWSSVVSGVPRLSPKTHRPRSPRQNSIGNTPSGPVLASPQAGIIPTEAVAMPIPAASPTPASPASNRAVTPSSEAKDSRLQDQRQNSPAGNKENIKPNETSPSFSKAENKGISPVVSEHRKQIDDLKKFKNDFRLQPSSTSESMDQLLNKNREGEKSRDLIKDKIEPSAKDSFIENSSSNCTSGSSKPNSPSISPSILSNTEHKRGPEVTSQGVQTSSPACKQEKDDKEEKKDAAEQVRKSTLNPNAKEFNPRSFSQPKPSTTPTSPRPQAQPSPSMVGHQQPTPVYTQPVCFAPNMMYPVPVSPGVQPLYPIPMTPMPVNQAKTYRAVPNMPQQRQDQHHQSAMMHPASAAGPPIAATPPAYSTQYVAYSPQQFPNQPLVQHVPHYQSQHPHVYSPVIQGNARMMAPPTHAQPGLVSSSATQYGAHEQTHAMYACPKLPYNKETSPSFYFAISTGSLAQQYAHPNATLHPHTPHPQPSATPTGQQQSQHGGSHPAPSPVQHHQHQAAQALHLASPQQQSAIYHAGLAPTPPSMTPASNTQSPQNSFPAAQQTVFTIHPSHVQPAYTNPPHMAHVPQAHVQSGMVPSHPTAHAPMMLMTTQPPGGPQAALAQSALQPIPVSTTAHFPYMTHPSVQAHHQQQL

| SMILES | Potency |
| --- | --- |
| CCCCc1c(-c2ccccc2OC)ncn1CCc1cccc(Cl)c1 | 31.6 µM (active) |
| COc1ccc(/C=N/n2c(S)nnc2COc2ccccc2)cc1OC | inactive |
| CCn1c(=N)c(C(=O)NCc2ccccc2)cc2c(=O)n3cc(C)ccc3nc21 | inactive |
| O=C(NCCCN1CCCCC1)c1[nH]c2ccccc2c1Sc1ccc(Cl)cc1 | 39.8 µM (active) |
| COc1ccc(CCN(Cc2cc3cc(C)ccc3nc2O)C(C)=O)cc1OC | inactive |
| CCN(CC)c1ccc2c(Cl)c(Br)c(=O)oc2c1 | inactive |
| CCOC(=O)c1c(C)oc2c1c(C(c1cccnc1)N1CCOCC1)c(O)c1ccccc12 (stereo not drawn) | 39.8 µM (active) |
| O=C1C(Nc2ccccc2)=C/C(=N/S(=O)(=O)c2cccs2)c2ccccc21 | 8.91 µM (active) |
| CNC(=O)/C(C#N)=C/c1c(N2CCN(c3ccc(OC)cc3)CC2)nc2c(C)cccn2c1=O | inactive |
| CCc1nc2ccc(C(=O)Nc3cccc(OC)c3)cn2c1N(CCC(C)C)CCN(C)C | 14.1 µM (active) |
| CCCn1c(N)c(C(=O)CSc2nncs2)c(=O)[nH]c1=O | inactive |
| CCn1ccc2c(OCC(=O)Nc3ccc(C)c(Cl)c3)cccc2c1=O | 39.8 µM (active) |
| OC(CNc1ccnc2cc(Cl)ccc12)CNC1CCCCC1 (stereo not drawn) | 39.8 µM (active) |
| CCNS(=O)(=O)c1ccc(CCC(=O)N2CCc3ccccc3C2)cc1 | inactive |
| O=C(NCCc1ccc(Cl)cc1)c1ccc2c(c1)N(Cc1ccc(F)cc1Cl)C(=O)CS2 | 14.1 µM (active) |
| COc1ccc(C(=O)/C=C/c2cn(CC(O)CN3CCN(C)CC3)c3ccccc23)cc1OC (stereo not drawn) | inactive |
| O=C1NC(c2ccco2)Nc2sc3c(c21)CCN(Cc1ccccc1)C3 (stereo not drawn) | inactive |
| COc1ccc(N2CCN(CCN3C(=O)c4ccccc4C3=O)CC2)cc1 | inactive |
| CN(C)CCCN(C(=O)c1cccs1)c1nc2cc3c(cc2s1)OCO3 | inactive |
| C/C(=N\NC(=O)c1nc2ccccn2c1C)c1cc2ccccc2o1 | inactive |
| Cc1ccc(-n2ncc(C(=O)NCCN3CCc4ccccc4C3)c2C2CCN(C(=O)OC(C)(C)C)CC2)c(C)c1 | 20 µM (active) |
| CCn1cc(Cl)c(C(=O)Nc2cc(C(=O)OC)cc(C(=O)OC)c2)n1 | inactive |
| C#CCn1/c(=N/C(=O)CSC(C)=O)sc2cc(F)ccc21 | 6.7 µM (active) |
| CCOCCCn1/c(=N/C(C)=O)c(C#N)cc2c(=O)n3cccc(C)c3nc21 | inactive |
| Cc1cccc(NS(=O)(=O)c2ccc3nc(O)cc(C(=O)OC(C)C(=O)Nc4ccc([N+](=O)[O-])cc4)c3c2)c1 (stereo not drawn) | inactive |
| CCOC(=O)C1CCCN(C(=O)c2ccc(Cn3c(=S)[nH]c4cc(C(=O)OC)ccc4c3=O)cc2)C1 (stereo not drawn) | inactive |
| COC(=O)CS(=O)(=O)c1nnc([C@H](Cc2ccccc2)NC(=O)OC(C)(C)C)o1 | 39.8 µM (active) |

| SMILES | Potency |
| --- | --- |
| CCOC(=O)C1=C(C)N=c2s/c(=C/c3ccc(OCC(=O)O)cc3)c(=O)n2C1c1ccc(OC)cc1OC (stereo not drawn) | inactive |
| Nc1c(C(=O)Nc2ccc(S(=O)(=O)N3CCCC3)cc2)sc2nc3ccc(OC(F)(F)F)cc3cc12 | 4.47 µM (active) |
| Cn1c(=O)c([N+](=O)[O-])c(-n2ccnc2)c2ccccc21 | 23.8 µM (active) |
| O=C(Nc1ccc2nc3n(c(=O)c2c1)CCCCC3)c1c(F)ccc([N+](=O)[O-])c1F | 8.91 µM (active) |
| COc1ccc(C2CC(c3ccccc3)=NN2C(=O)c2ccc(Cl)c([N+](=O)[O-])c2)cc1 (stereo not drawn) | 31.6 µM (active) |
| Cc1cc(C(C)(C)C)n2nc(C)c(-c3ccccc3)c2n1 | inactive |
| CN(C)C(=O)CCc1ccc2c3c([nH]c2c1)[C@]1(CCC2CCCC2)[C@@H](C(=O)N2CCOCC2)C[C@H](CC(=O)NCc2cccc(C(F)(F)F)c2)C(=O)N1CC3 | 31.6 µM (active) |
| O=C(O)c1ccccc1N(c1ccccc1)c1ccccc1 | inactive |
| CC(C)(C)SCCNS(=O)(=O)c1ccc(C#N)cc1 | inactive |
| O=S(=O)(NCC1CCN(Cc2ccccc2)CC1)c1ccccc1C(F)(F)F | inactive |
| O=C(Cn1c(C(F)(F)F)nc2ccccc21)Nc1ccccc1C(=O)O | inactive |
| C/C(=N\NC(=O)COc1ccc([N+](=O)[O-])cc1)c1ccco1 | inactive |
| Cc1oc(-c2ccccc2F)nc1C[S+]([O-])CC(=O)NCc1ccc(F)cc1 (stereo not drawn) | inactive |
| CCOCCCn1c(=N)c(C(=O)NCc2ccco2)cc2c(=O)n3ccccc3nc21 | inactive |
| O=C(Nc1ccc(F)cc1)c1cccc2ccccc12 | inactive |
| N#Cc1c(N)n(CCOC(=O)c2cccc([N+](=O)[O-])c2)c2nc3ccccc3nc12 | inactive |
| Cc1nn2c(nc(N3CCCCC3)c3ccccc32)c1C=O | inactive |
| O=C1N[C@@H](Cc2c[nH]c3ccccc23)COC(=O)[C@@H](Cc2ccc(F)cc2)C/C=C\C[C@H]1CC(=O)N(CCO)Cc1ccccc1 | 35.5 µM (active) |
| Cc1cc(/C=C2\C(=N)N3N=C(c4ccco4)SC3=NC2=O)c(C)n1Cc1ccccc1 | inactive |
| CSCCC(=O)N(C)CC1CCCN(CCc2cccc(C(F)(F)F)c2)C1 (stereo not drawn) | inactive |
| COc1ccccc1/C=C/c1nc(C#N)c(N(C)C)o1 | inactive |
| COc1ccc(-c2cc3ccc(O)c(CN4CCCC(C)C4)c3oc2=O)cc1OC (stereo not drawn) | inactive |
| Cc1c(C)c2cc3c(c(C)c2oc1=O)OCN(CCc1ccccc1)C3 | inactive |
| CCN(CC)C(=O)C1=C(C)N(Cc2ccc(C(C)(C)C)cc2)C(=O)C(CC(=O)NCCCCc2ccccc2)C1 (stereo not drawn) | 35.5 µM (active) |
| Cc1ccc(C)c(N(C(=O)c2snc(C(N)=O)c2N)C(C(=O)NCC2CCCO2)c2ccc(C)o2)c1 (stereo not drawn) | inactive |
| O=C(NCCc1ccc(F)cc1)c1cccc2c1C(=O)c1ccc(N3CCC(Cc4ccccc4)CC3)cc1S2(=O)=O | inactive |

Source: ChEMBL document CHEMBL1201862, “PubChem BioAssay data set” (2004)
